Assay results: PubChem BioAssay (NCATS)
Where “and” joins values, the source holds several entries; their conditions need not be identical. Identical values can stand only once. Results filed as inconclusive are left out. Calls of active or inactive are those of the source. Calls come from the whole dose curve; as a rule, active = well fitted inhibition curve with a large enough effect; inconclusive = small, poorly fitted or top-dose-only effect; inactive = flat fitted curve, though single readings scatter. Where a SMILES comes first, the peptide text is derived from it.

Legend:
[1] = system: CRL-7250; test: Cytotoxic Profiling of Annotated Libraries Using Quantitative High-Throughput Screening (AID 1296008); conditions: Five cell lines viability, CellTiter-Glo ATP luminescence, 48-72 h; max response: stronger effect = lower value; for max response: % is set by controls: 0 for no effect and ±100 for the full control effect
How it was run: (§1)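 Compounds were pin-transferred onto cells and incubated 48 or 72 hr at 37 degree Celsius, 95% humidity. CellTiter-Glo was added, plates sat 10 min at room temperature, then ATP-coupled luminescence was imaged as the viability read-out.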

[2] = system: HEK293; test: as above; conditions: Five cell lines viability, CellTiter-Glo ATP luminescence, 48-72 h; max response: stronger effect = lower value
How it was run: as §1

[3] = system: HaCat; test: as above; conditions: Five cell lines viability, CellTiter-Glo ATP luminescence, 48-72 h; max response: stronger effect = lower value
How it was run: as §1

[4] = system: KB-3-1; test: as above; conditions: Five cell lines viability, CellTiter-Glo ATP luminescence, 48-72 h; max response: stronger effect = lower value
How it was run: as §1

[5] = system: NIH3T3; test: as above; conditions: Five cell lines viability, CellTiter-Glo ATP luminescence, 48-72 h; max response: stronger effect = lower value
How it was run: as §1

[6] = system: HACAT; test: qHTS assay to identify novel small-molecules to repurpose for Merkel cell carcinoma treatment (AID 1296009); conditions: MCC and control cell lines, CellTiter-Glo viability, 72 h; at 44.8 µM (top of the series) unless noted
How it was run: (§2)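 Cells exposed to NPC (8-point) and MIPE (11-point) compound dilutions for 72 hr at 37 degree celsius; viability read by CellTiter-Glo luminescence, normalized to no-cell and DMSO in-plate controls.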

[7] = system: HEK293T; test: as above; conditions: MCC and control cell lines, CellTiter-Glo viability, 72 h; series mostly up to 44.8 µM
How it was run: as §2
Note: nearly all actives have a fitted effect of over 60% in size.

O=C(O)C[C@@H](NC(=O)c1cc(-c2ccc(-c3ccncc3)cc2)cs1)c1ccccc1
inactive: max response [1] 1.97% | outcome [2] | outcome [3] | max response [4] 4.03% | max response [5] 1.34% | outcome [6] | Potency [7]

COc1ccc(/C=C/C(=O)O[C@@H]2[C@@H](OC(C)=O)[C@@H](OC(C)=O)[C@H](O[C@H]3[C@@H]4C=CO[C@@H](O[C@@H]5O[C@H](CO)[C@@H](O)[C@H](O)[C@H]5O)[C@@H]4[C@@]4(CO)O[C@@H]34)O[C@H]2C)cc1O
inactive: max response [1] 3.11% | outcome [2] | outcome [3] | max response [4] 9.42% | max response [5] 3.23% | outcome [6] inactive [at 17.4 µM] | Potency [7]

C[C@H]1CN(C[C@H](Cc2ccccc2)C(=O)NCC(=O)O)CC[C@@]1(C)c1cccc(O)c1
inactive: max response [1] -8.36% | outcome [2] | outcome [3] | outcome [4] | outcome [5] | outcome [6] | Potency [7]

C[C@@H]1O[C@@H](O[C@H]2[C@H](OC(=O)[C@]34CCC(C)(C)C[C@H]3C3=CCC5[C@@]6(C)C[C@H](O)[C@H](O[C@@H]7O[C@H](CO)[C@@H](O[C@@H]8O[C@H](CO)[C@@H](O)[C@H](O)[C@H]8O)[C@H](O)[C@H]7O)[C@@](C)(CO)C6[C@H](O)C[C@@]5(C)[C@]3(C)C[C@H]4O)OC[C@H](O)[C@@H]2O)[C@H](O)[C@H](O)[C@H]1O[C@@H]1OC[C@@H](O)[C@H](O[C@@H]2OC[C@](O)(CO)[C@H]2O)[C@H]1O (stereo partly drawn)
inactive: max response [1] 4.17% | outcome [2] | outcome [3] | outcome [4] | max response [5] 4.2% | outcome [6] inactive [at 9.27 µM] | outcome [7] inactive [at 9.27 µM]

C=C(C)[C@H]1C[C@@H](O)C(=C)CC[C@@H](O)C(=C)[C@@H](O)C1
inactive: max response [1] -0.626% | outcome [2] | outcome [3] | outcome [4] | max response [5] -1.51% | outcome [6] | Potency [7]

CC1NC(=O)CNC(=O)C(C(C)C)NC(=O)C2CCCN2C(=O)C(C(C)C)NC(=O)C(Cc2c[nH]c3ccccc23)NC1=O (stereo not drawn) (cyclo(GAWVPV); configuration not given here)
inactive: outcome [1] | outcome [2] | outcome [3] | outcome [4] | outcome [5] | outcome [6] inactive [at 17.4 µM] | Potency [7]

CC(=O)O[C@@H]1C[C@@]23C[C@@]24CC[C@H](OC2OC[C@@H](O)[C@H](O)[C@H]2O)C(C)(C)[C@@H]4CC[C@H]3[C@]2(C)CC3OC4(C[C@@H](C)C3[C@@]12C)OCC1(C)OC14 (stereo partly drawn)
inactive: max response [1] -1.36% | outcome [2] | outcome [3] | max response [4] -4.87% | max response [5] 3.69% | outcome [6] inactive [at 17.4 µM] | Potency [7]

CC1=C2C=C(CO)C(CO)CCC2(C)CCC1=O (stereo not drawn)
inactive: max response [1] -3.34% | outcome [2] | outcome [3] | outcome [4] | max response [5] -1.32% | outcome [6] | Potency [7]

CNC(=O)COC(=O)NCCC1CCN(c2cccc(C)n2)CC1
inactive: max response [1] -5.78% | outcome [2] | outcome [3] | max response [4] 9.28% | max response [5] -5.35% | outcome [6] | Potency [7]

CCCCN(CCCC)C(=O)CN1C[C@H](c2ccc3c(c2)OCO3)[C@@H](C(=O)O)[C@@H]1c1ccc(OC)cc1
inactive: max response [1] -2.69% | outcome [2] | outcome [3] | outcome [4] | max response [5] 2.42% and 5% | outcome [6] | Potency [7]

C=C[C@H]1[C@H](O[C@@H]2O[C@H](CO[C@@H]3OC[C@](O)(CO)[C@H]3O)[C@@H](O)[C@H](O)[C@H]2O)OC=C2C(=O)OCC[C@H]21
inactive: outcome [1] | outcome [2] | outcome [3] | outcome [4] | outcome [5] | outcome [6] inactive [at 17.4 µM] | Potency [7]

C=C1CCC2C(C)(CO[C@@H]3O[C@H](CO)[C@@H](O)[C@H](O)[C@H]3O)C(O)CCC2(C)C1C(=O)CC1=CCOC1=O (stereo partly drawn)
inactive: max response [1] -10.6% | outcome [2] | outcome [3] | max response [4] 4.59% | max response [5] 1.1% | outcome [6] inactive [at 17.4 µM] | Potency [7]

CC1CC(O)CC(C)(C)C1(O)CCO (stereo not drawn)
inactive: max response [1] -5.35% | outcome [2] | outcome [3] | outcome [4] | max response [5] 0.3% | outcome [6] inactive [at 92 µM] | Potency [7]

C[C@H]1[C@H](C)CC[C@]2(C(=O)O[C@@H]3O[C@H](CO)[C@@H](O)[C@H](O)[C@H]3O)CC[C@]3(C(=O)O)C(=CCC4[C@@]5(C)CC[C@H](O[C@@H]6O[C@H](CO)[C@@H](O)[C@H](O)[C@H]6O)C(C)(C)C5CC[C@]43C)[C@H]12 (stereo partly drawn)
inactive: max response [1] 3.01% | outcome [2] | outcome [3] | max response [4] 2.34% | max response [5] -5.27% | outcome [6] inactive [at 9.27 µM] | outcome [7] inactive [at 9.27 µM]

COC1(CC(C)C)NC(=O)C(O)(Cc2ccccc2)NC1=O (stereo not drawn)
inactive: max response [1] 2.47% | outcome [2] | outcome [3] | max response [4] -4.71% | outcome [5] | outcome [6] | Potency [7]

O=C(O[C@H]1[C@@H]2C=CO[C@@H](O[C@@H]3O[C@H](CO)[C@@H](O)[C@H](O)[C@H]3O)[C@@H]2[C@@]2(CO)O[C@@H]12)c1ccc(O)cc1
inactive: max response [1] 1.96% | outcome [2] | outcome [3] | max response [4] 3.57% | outcome [5] | outcome [6] inactive [at 17.4 µM] | Potency [7]

C=C1C[C@]23C[C@H]1CC[C@H]2[C@]1(C)CCC[C@@]2(CO)C(=O)O[C@H]([C@H]21)[C@@H]3O
inactive: max response [1] -1.22% | outcome [2] | outcome [3] | max response [4] 6.36% | max response [5] 2.59% | outcome [6] | Potency [7]

CCC(CCO[C@@H]1O[C@H](CO[C@H]2OC[C@](O)(CO)[C@H]2O)[C@@H](O)[C@H](O)[C@H]1O)C(C)(C)O (stereo partly drawn)
inactive: max response [1] -2.81% | outcome [2] | outcome [3] | outcome [4] | max response [5] 1.97% | outcome [6] inactive [at 17.4 µM] | Potency [7]

CCC1CC2C(C)=CC3CCCCC3C2(C)C2(OC(=O)C(C)(O)OC2=O)O1 (stereo not drawn)
inactive: max response [1] 0.081% | outcome [2] | outcome [3] | outcome [4] | max response [5] 1.16% | outcome [6] | Potency [7]

COc1ccc(C2=CC(=O)OC2Cc2ccc(O)cc2)c(O)c1 (stereo not drawn)
inactive: outcome [1] | outcome [2] | outcome [3] | max response [4] 6.42% | max response [5] 1.17% | outcome [6] | Potency [7]

CC(C#N)C(C)O[C@@H]1O[C@H](CO)[C@@H](O)[C@H](O)[C@H]1O (stereo partly drawn)
inactive: outcome [1] | outcome [2] | outcome [3] | outcome [4] | outcome [5] | outcome [6] | Potency [7]

CC1(C)CC[C@]2(C(=O)O[C@@H]3O[C@H](CO)[C@@H](O)[C@H](O)[C@H]3O)CC[C@]3(C)C(=CCC4[C@@]5(C)C[C@@H](O)[C@H](O)C(CO)(CO)C5CC[C@]43C)C2[C@@H]1O (stereo partly drawn)
inactive: max response [1] 3.1% | outcome [2] | outcome [3] | max response [4] 8.19% | outcome [5] | outcome [6] inactive [at 17.4 µM] | Potency [7]

CCOc1nc2cccc(C(=O)OCc3oc(=O)oc3C)c2n1Cc1ccc(-c2ccccc2-c2noc(O)n2)cc1
inactive: outcome [1] | outcome [2] | outcome [3] | outcome [4] | outcome [5] | outcome [6] | Potency [7]

C=C1C(=O)OC2/C=C(\C)CC/C=C(\C(=O)O)CC/C=C(\C)CCC12 (stereo not drawn)
inactive: outcome [1] | outcome [2] | outcome [3] | max response [4] 5.52% | max response [5] 2.63% | outcome [6] | Potency [7]
